In publication PMC12864922, “TDP-43 directly inhibits mRNA accumulation in neurites through modulation of mRNA stability”:
In all, about 9,900 sequences were measured (“r (bound/input frequency ratio)”: median about 0.7, highest 2% from about 6.5 on). This is one part of a sample in which the highest values are shown more often than they occur.

B1: ENSMUSG00000058297.78|Spock2 (ssRNA)
RNA: GGGAGUUCUACAGUCCGACGAUCGCUUCGAUAUCCGCAUGCUACUCAGCCCAACACCUGGAAUCCCUGCCCUGCCUAAUCAGCCCUACCCCAUCCUGCCUUUCUUCCUUCCUCUUCUGAGGCCAGGGAGAGGGAGGGAGGGCAGGCAGCUGAAAGCUGAGCGUCCUCCCCAAAUUGGGCUGAUUUGAUAUGAAAGCCCCACCACGGUCUUGUGGUGAUGAGGCAGGACCUGUACACACAGCAAGGCUUACUAUCCGUCUCCUGACAUCCGAAGAGCUCGUCGCAGGUGUGUCUAAUGGCCCUUCUCUUGCGGUCGCACUAGUGUGGAAUUCUCGGGUGUCAAGG
B2: ENSMUSG00000031028.156|Tub|40:45;125:130 (ssRNA)
RNA: GGGAGUUCUACAGUCCGACGAUCGCUUCGAUAUCCGCAUGCUAAGCUCCCAUUAUUGCCAGCAUGCCAUGAUCAGUGAGGGCACACACCCAUGCUUAGGGGGAUGGCGCAGGGUGAGGGGAGCAGAGGAUAUUUUAGGGCCACAAGAGCUCAGAGGUAGCGGACCUCACACACGUUCACCAACAGCAAUGCUGAUCCCUGAGUAUAGGGCACAUGUCUCUUGGUUACCUCACUGGUUAAUGGCAGAGUUGAGAACCUCAAAUUCUUUUGUUCCUACUGUUGCCCAGAAACUAGACUCUCUGACCUCUUGCGGUCGCACUAGUGUGGAAUUCUCGGGUGUCAAGG
B3: ENSMUSG00000028439.157|Fam219a (ssRNA)
RNA: GGGAGUUCUACAGUCCGACGAUCGCUUCGAUAUCCGCAUGCUAUAGCUCAAAGUCCAGGAGCCAGGCUUCCAGAAAGGCUCUUCAAGAGCAAGCUUAAGGAAAUACAGUGAGCCAAGUGGCUGUAUGAUAUGGUAUGGUAUGGUAUGGUAUGGUAUGGUAUGGUAUGCACAUGUGUGUGCAUGUGUGUGUGCCUGUGUGUGUGCGUGUGCGUGUGUGUAUGUGUGUGCGUGUGUGUGUGUGUGUGUUGUACCCGAGUGUGUGUUGAGCCUAUCUGUCCAGGGAACCAGAUUGGUGUCCGAGAUCUCUUGCGGUCGCACUAGUGUGGAAUUCUCGGGUGUCAAGG
B4: ENSMUSG00000028439.156|Fam219a (ssRNA)
RNA: GGGAGUUCUACAGUCCGACGAUCGCUUCGAUAUCCGCAUGCUAUCACCCUAGCUCAAAGUCCAGGAGCCAGGCUUCCAGAAAGGCUCUUCAAGAGCAAGCUUAAGGAAAUACAGUGAGCCAAGUGGCUGUAUGAUAUGGUAUGGUAUGGUAUGGUAUGGUAUGGUAUGGUAUGCACAUGUGUGUGCAUGUGUGUGUGCCUGUGUGUGUGCGUGUGCGUGUGUGUAUGUGUGUGCGUGUGUGUGUGUGUGUGUUGUACCCGAGUGUGUGUUGAGCCUAUCUGUCCAGGGAACCAGAUUGGUGUCCUCUUGCGGUCGCACUAGUGUGGAAUUCUCGGGUGUCAAGG
B5: ENSMUSG00000061578.89|Ksr2 (ssRNA)
RNA: GGGAGUUCUACAGUCCGACGAUCGCUUCGAUAUCCGCAUGCUACAAACAUCUGAUUUUAGAGGUCCCAUUCCAAGAUGGAAGUCACCGGUUGCCGCUGAGCACACAAUUCUGAAGGACAGUAGGCAGUCCUGCAGGUCUUUUUUAGCACAGGGCCUCUCUGGGGACCAGUCCCUGGCCUUCACCCUUCUCCCAUUUUGUAAGAACACUGUUCUAACUCACCUCAUGCCCACGCUACCCUGGGCAACUGGAGAACACCAUAGCGUUUCAGCUGAUGUGACAUUUGGUGUGACCUUUACCAGUUCCUCUUGCGGUCGCACUAGUGUGGAAUUCUCGGGUGUCAAGG
B6: ENSMUSG00000090935.496|Synj2bp (ssRNA)
RNA: GGGAGUUCUACAGUCCGACGAUCGCUUCGAUAUCCGCAUGCUACUUCACAUAACUAAGCCAUUCAGUACUUUUUGAAACUGACUUAGUAACAGGAGUCAUUGUAAGCUCCAUAGAAGGCAAGACGCAUUCCACAUCUUGUCUUGACCAGCAGCACUCUGGAGGCCCAGUGUCUGCUACCCUUCUUGUAUCUGAUGGCAUGGGUAACAGCUCUGCCAUGGGCCUGCUUACUUCUAGUAUUCACCUCAGGGCUUGGAAAUUGGUUUUGAAAGGCUUUUAGACAUAGAAAGUAAAACUAAUGGCAACUCUUGCGGUCGCACUAGUGUGGAAUUCUCGGGUGUCAAGG
B7: ENSMUSG00000032194.286|Kank2 (ssRNA)
RNA: GGGAGUUCUACAGUCCGACGAUCGCUUCGAUAUCCGCAUGCUAGGAUGGGUGGACGGAUGAGUGUGGGGUGGGUGGAUGGAUAAAUGAGCAAUGGAUGAGAAACUGGGUUGGCUGGUGGGUAGAUGUCAUGAUGGAGUCUUUGCACGUGUAUGAAACAGAAAACCAAACUUCAGGACAGACAGCUGCUGGUGUCUCUGGAUGCUCACAGCCUAGGGCACAUUUGAAAGGUCGUGCUCUGAGCUGAGCCCUGAGUUCCAGCCUUGUAGCCAGCAAGGGAGUUUAUUUAAGGUUCUGGAAGCAUCCUCUUGCGGUCGCACUAGUGUGGAAUUCUCGGGUGUCAAGG
B8: ENSMUSG00000058297.4|Spock2|227:231;235:248 (ssRNA)
RNA: GGGAGUUCUACAGUCCGACGAUCGCUUCGAUAUCCGCAUGCUAGGAGACAGAAGAGGCAGGGGAGGAGGCCGAGGAGGAGGAGGGUGAGGCGGGUGAGGCAGAUGAUGGAGGCUACAUCUGGUAGAUAGCCCUCGACGGCCUCGGCAGGCCAGGGUGCCGACGGCCAGAAAGACAGGCCAGAAGAGACCUGGACAACAGCAGGCAACUUAGCAAAUGGAUCCGGAAGUCAGUGCGGAGGACCCUGGCUCCAGUGGGGGAGGACUGGGGACACACGCUACACACAUACACACAUAUGAGAUGUGCUCUUGCGGUCGCACUAGUGUGGAAUUCUCGGGUGUCAAGG
B9: ENSMUSG00000058297.7|Spock2|209:213;217:230;239:250 (ssRNA)
RNA: GGGAGUUCUACAGUCCGACGAUCGCUUCGAUAUCCGCAUGCUAGGAGGAGGCCGAGGAGGAGGAGGGUGAGGCGGGUGAGGCAGAUGAUGGAGGCUACAUCUGGUAGAUAGCCCUCGACGGCCUCGGCAGGCCAGGGUGCCGACGGCCAGAAAGACAGGCCAGAAGAGACCUGGACAACAGCAGGCAACUUAGCAAAUGGAUCCGGAAGUCAGUGCGGAGGACCCUGGCUCCAGUGGGGGAGGACUGGGGACACACGCUACACACAUACACACAUAUGAGAACACACACAUACAUGUGAGAUGCUCUUGCGGUCGCACUAGUGUGGAAUUCUCGGGUGUCAAGG
B10: ENSMUSG00000058297.12|Spock2|179:183;187:200;209:220;234:240;249:258 (ssRNA)
RNA: GGGAGUUCUACAGUCCGACGAUCGCUUCGAUAUCCGCAUGCUAGGGUGAGGCAGAUGAUGGAGGCUACAUCUGGUAGAUAGCCCUCGACGGCCUCGGCAGGCCAGGGUGCCGACGGCCAGAAAGACAGGCCAGAAGAGACCUGGACAACAGCAGGCAACUUAGCAAAUGGAUCCGGAAGUCAGUGCGGAGGACCCUGGCUCCAGUGGGGGAGGACUGGGGACACACGCUACACACAUACACACAUAUGAGAACACACACAUACAUGUGAGAUGUGACACACACAUGUGAGAACACACAUACUGCUCUUGCGGUCGCACUAGUGUGGAAUUCUCGGGUGUCAAGG
B11: ENSMUSG00000058297.12|Spock2 (ssRNA)
RNA: GGGAGUUCUACAGUCCGACGAUCGCUUCGAUAUCCGCAUGCUAGGGUGAGGCAGAUGAUGGAGGCUACAUCUGGUAGAUAGCCCUCGACGGCCUCGGCAGGCCAGGGUGCCGACGGCCAGAAAGACAGGCCAGAAGAGACCUGGACAACAGCAGGCAACUUAGCAAAUGGAUCCGGAAGUCAGUGCGGAGGACCCUGGCUCCAGUGGGGGAGGACUGGGGAGUGUGGCUUGUGUGUAUGUGUGAUAUGAGAUGUGUGUGUAUGAUGUGAGAUGUGAGUGUGUGAUGUGAGAUGUGUGUAUGUGCUCUUGCGGUCGCACUAGUGUGGAAUUCUCGGGUGUCAAGG
B12: ENSMUSG00000058297.13|Spock2 (ssRNA)
RNA: GGGAGUUCUACAGUCCGACGAUCGCUUCGAUAUCCGCAUGCUAGGCAGAUGAUGGAGGCUACAUCUGGUAGAUAGCCCUCGACGGCCUCGGCAGGCCAGGGUGCCGACGGCCAGAAAGACAGGCCAGAAGAGACCUGGACAACAGCAGGCAACUUAGCAAAUGGAUCCGGAAGUCAGUGCGGAGGACCCUGGCUCCAGUGGGGGAGGACUGGGGAGUGUGGCUUGUGUGUAUGUGUGAUAUGAGAUGUGUGUGUAUGAUGUGAGAUGUGAGUGUGUGAUGUGAGAUGUGUGUAUGUGAGAUGUCUCUUGCGGUCGCACUAGUGUGGAAUUCUCGGGUGUCAAGG
B13: ENSMUSG00000058297.17|Spock2 (ssRNA)
RNA: GGGAGUUCUACAGUCCGACGAUCGCUUCGAUAUCCGCAUGCUAGUAGAUAGCCCUCGACGGCCUCGGCAGGCCAGGGUGCCGACGGCCAGAAAGACAGGCCAGAAGAGACCUGGACAACAGCAGGCAACUUAGCAAAUGGAUCCGGAAGUCAGUGCGGAGGACCCUGGCUCCAGUGGGGGAGGACUGGGGAGUGUGGCUUGUGUGUAUGUGUGAUAUGAGAUGUGUGUGUAUGAUGUGAGAUGUGAGUGUGUGAUGUGAGAUGUGUGUAUGUGAGAUGUGUGUGUGUGUGUGUGUGUGUGUGACUCUUGCGGUCGCACUAGUGUGGAAUUCUCGGGUGUCAAGG
B14: ENSMUSG00000058297.10|Spock2|191:195;199:212;221:232;246:252 (ssRNA)
RNA: GGGAGUUCUACAGUCCGACGAUCGCUUCGAUAUCCGCAUGCUAGGAGGGUGAGGCGGGUGAGGCAGAUGAUGGAGGCUACAUCUGGUAGAUAGCCCUCGACGGCCUCGGCAGGCCAGGGUGCCGACGGCCAGAAAGACAGGCCAGAAGAGACCUGGACAACAGCAGGCAACUUAGCAAAUGGAUCCGGAAGUCAGUGCGGAGGACCCUGGCUCCAGUGGGGGAGGACUGGGGACACACGCUACACACAUACACACAUAUGAGAACACACACAUACAUGUGAGAUGUGACACACACAUGUGAGACUCUUGCGGUCGCACUAGUGUGGAAUUCUCGGGUGUCAAGG
B15: ENSMUSG00000058297.17|Spock2|149:153;157:170;179:190;204:210;219:228;234:259 (ssRNA)
RNA: GGGAGUUCUACAGUCCGACGAUCGCUUCGAUAUCCGCAUGCUAGUAGAUAGCCCUCGACGGCCUCGGCAGGCCAGGGUGCCGACGGCCAGAAAGACAGGCCAGAAGAGACCUGGACAACAGCAGGCAACUUAGCAAAUGGAUCCGGAAGUCAGUGCGGAGGACCCUGGCUCCAGUGGGGGAGGACUGGGGACACACGCUACACACAUACACACAUAUGAGAACACACACAUACAUGUGAGAUGUGACACACACAUGUGAGAACACACAUACUGAGAACACACACACACACACACACACACACACUCUUGCGGUCGCACUAGUGUGGAAUUCUCGGGUGUCAAGG
B16: ENSMUSG00000058297.13|Spock2|173:177;181:194;203:214;228:234;243:252 (ssRNA)
RNA: GGGAGUUCUACAGUCCGACGAUCGCUUCGAUAUCCGCAUGCUAGGCAGAUGAUGGAGGCUACAUCUGGUAGAUAGCCCUCGACGGCCUCGGCAGGCCAGGGUGCCGACGGCCAGAAAGACAGGCCAGAAGAGACCUGGACAACAGCAGGCAACUUAGCAAAUGGAUCCGGAAGUCAGUGCGGAGGACCCUGGCUCCAGUGGGGGAGGACUGGGGACACACGCUACACACAUACACACAUAUGAGAACACACACAUACAUGUGAGAUGUGACACACACAUGUGAGAACACACAUACUGAGAUGUCUCUUGCGGUCGCACUAGUGUGGAAUUCUCGGGUGUCAAGG

Target: TDP-43 (Homo sapiens, UniProt Q13148 1-414)
Sequence (Q13148 whole entry): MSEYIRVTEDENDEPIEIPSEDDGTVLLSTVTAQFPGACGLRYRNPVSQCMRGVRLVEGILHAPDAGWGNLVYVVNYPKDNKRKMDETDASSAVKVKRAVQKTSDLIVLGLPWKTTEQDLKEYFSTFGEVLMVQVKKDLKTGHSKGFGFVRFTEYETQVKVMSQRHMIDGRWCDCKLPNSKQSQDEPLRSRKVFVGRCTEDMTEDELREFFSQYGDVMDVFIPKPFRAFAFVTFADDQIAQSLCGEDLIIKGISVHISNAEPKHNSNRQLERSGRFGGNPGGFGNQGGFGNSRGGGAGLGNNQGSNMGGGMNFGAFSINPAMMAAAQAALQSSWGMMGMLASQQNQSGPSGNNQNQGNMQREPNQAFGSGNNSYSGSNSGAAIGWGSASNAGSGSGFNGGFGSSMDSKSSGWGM
Assay: RNA Bind-n-Seq with designed 260-mer pool; 25 mM Tris-HCl, 150 mM KCl, 3 mM MgCl2, BSA (printed 500 mg/mL), 20 units/mL SUPERase IN; pH not stated; 500 nM RNA pool, 1 h, 4 C; TDP-43 5, 50, 500 nM; high values mean tight binding
Details: protein: recombinant; tags: SBP (GST cleaved off with PreScission; pGEX-GST-SBP)
Procedure, shortened: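 Recombinant SBP-tagged TDP-43 at 5, 50 or 500 nM was captured on streptavidin beads, then incubated 1 h at 4 °C with 500 nM of an in vitro-transcribed 260-nt 3′ UTR oligo pool in 25 mM Tris-HCl, 150 mM KCl, 3 mM MgCl2, BSA and SUPERase IN. Bound RNA was washed, eluted with biotin, reverse transcribed, PCR-amplified and sequenced. Binding is R, each oligo's mapped-read-normalized abundance in the bound sample divided by its abundance in input. Duplicates used two independent protein batches.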

Binder | binding signal
B1 | 0.631 R (bound/input frequency ratio)
B2 | 0.266 R (bound/input frequency ratio)
B3 | 7.39 R (bound/input frequency ratio)
B4 | 6.74 R (bound/input frequency ratio)
B5 | 0.288 R (bound/input frequency ratio)
B6 | 0.243 R (bound/input frequency ratio)
B7 | 5.11 R (bound/input frequency ratio)
B8 | 2.44 R (bound/input frequency ratio)
B9 | 2.55 R (bound/input frequency ratio)
B10 | 2.28 R (bound/input frequency ratio)
B11 | 8.09 R (bound/input frequency ratio)
B12 | 7.72 R (bound/input frequency ratio)
B13 | 8.62 R (bound/input frequency ratio)
B14 | 2.04 R (bound/input frequency ratio)
B15 | 2.9 R (bound/input frequency ratio)
B16 | 2.37 R (bound/input frequency ratio)
